HepG2 viability: qHTS for Inhibitors of TGF-b: Cytotox Counterscreen; 410,000 compounds, 0.76% hits; HepG2 CAGA-GFP viability, ATP luminescence, 18 h; Potency, µM (highest dose often 46.1 µM), for the others: at the top dose activity change, negative = cytotoxicity, usual class: cytotoxic
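CellTiter-Glo luminescence gave cytotoxicity after 18 hours at 37 degrees C. The cells were HepG2 CAGA-GFP in 1% FBS DMEM, stimulated with 500 pg/mL TGF-beta after compound addition. %Activity was normalised to no-cell wells (complete cell-killing) and DMSO (no toxicity), and curves were fitted and classified.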
12-LOX inh: Primary qHTS assay for inhibitors of human arachidonate 12S-lipoxygenase (ALOX12): Round 2; 580,000 compounds, 1.1% hits; Potency, µM (highest dose often 108 µM), inactives show at the highest dose activity change, negative = inhibition, usual class: inhibitors; purified 12hLO, xylenol orange hydroperoxide absorbance; Polyunsaturated fatty acid lipoxygenase ALOX12 (Homo sapiens), P18054; note: % is set by controls: 0 for no effect and ±100 for the full control effect
Target sequence (P18054 whole entry, looked up): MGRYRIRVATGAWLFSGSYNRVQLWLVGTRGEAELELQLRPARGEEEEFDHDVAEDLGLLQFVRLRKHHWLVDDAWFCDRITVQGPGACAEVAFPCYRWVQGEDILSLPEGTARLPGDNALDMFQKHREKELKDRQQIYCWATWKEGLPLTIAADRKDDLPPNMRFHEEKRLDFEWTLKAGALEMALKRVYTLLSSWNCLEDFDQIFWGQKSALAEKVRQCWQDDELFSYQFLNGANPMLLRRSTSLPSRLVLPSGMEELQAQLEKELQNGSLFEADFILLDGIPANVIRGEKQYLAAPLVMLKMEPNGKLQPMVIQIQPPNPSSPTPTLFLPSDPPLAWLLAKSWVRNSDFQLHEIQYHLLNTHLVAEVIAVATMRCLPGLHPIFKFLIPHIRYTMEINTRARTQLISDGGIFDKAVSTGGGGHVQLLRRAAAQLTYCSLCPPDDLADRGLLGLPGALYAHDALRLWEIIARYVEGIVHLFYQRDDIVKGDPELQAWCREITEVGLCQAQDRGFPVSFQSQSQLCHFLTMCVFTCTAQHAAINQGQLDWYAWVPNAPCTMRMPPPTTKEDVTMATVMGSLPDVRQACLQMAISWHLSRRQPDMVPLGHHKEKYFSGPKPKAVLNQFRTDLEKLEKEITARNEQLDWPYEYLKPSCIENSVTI
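Purified human 12hLO (150 nM final) in 25 mM Hepes, 0.01% Triton X-100, pH 7.0 was preincubated 15 min at room temperature with compound. Then 40 uM arachidonic acid was added, 30 min. Hydroperoxide was read by Fe-XO absorbance ratio 573/405 nm.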
TGFb inhibitor: qHTS for Inhibitors of TGF-b; HepG2 CAGA-GFP TGF-b/SMAD3 reporter, GFP fluorescence, 18 h; TGF-beta stimulated, 500 pg/mL final; Potency, µM (titrated, usually from 46.1 µM), without a hit: at the highest dose activity, negative = inhibition, hits mostly inhibitors; 410,000 compounds, 1.2% hits; AID 588855, 2011; note: % is set by controls: 0 for no effect and ±100 for the full control effect; nearly all actives have a fitted effect of over 65% in size
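Smad-responsive CAGA-GFP expression was quantified in HEPG2 cells exposed to compounds and 500 pg/mL final TGF-beta for 18 h at 37 degrees C; unstimulated wells defined full inhibition.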
S2 tox: Viability Counterscreen for Primary qHTS for Inhibitors of ATXN expression. Potency, µM (highest dose often 56.7 µM), usual class: cytotoxic. 400,000 compounds, 0.49% hits. S2 cells (HEK-293 line with an ATXN2-luciferase reporter) viability, CellTiter-Fluor protease fluorescence, 24 h; note: nearly all actives have a fitted effect of over 40% in size
ATXN2 expr inh: Primary qHTS for Inhibitors of ATXN expression | HEK-293 ATXN2-luciferase reporter, luminescence, 24 h | Potency, µM (top dose mostly 57 µM), for inactives: top-dose activity change, negative = inhibition, hits mostly inhibitors | 360,000 compounds, 0.72% hits; note: % is set by controls: 0 for no effect and ±100 for the full control effect; nearly all actives have a fitted effect of over 55% in size
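ATXN2-luciferase reporter cells (luciferase flanked by upstream and downstream ATXN2 gene portions) were treated 24 h at 37 °C with compounds at up to 57 uM. SteadyGlo luminescence gave expression; GF-AFC fluorescence gave viability.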
* hit, by the source's call; ! = repeats disagree; [ ] = remark or other dose. A selection: hits, their analogues and other compounds. The true share with any hit is near 2.7%. Calls come from the whole dose curve; as a rule, active = well fitted curve in the direction sought with a large enough effect; inconclusive = small, poorly fitted or top-dose-only effect, or another doubt; inactive = no such curve, though single readings can be large; an effect the other way counts as inactive or inconclusive. Potency is the fitted concentration of half-maximal effect.

For CCCCNc1ccc(C(CC(N)=O)NC(=O)Cc2cccc3ccccc23)cc1[N+](=O)[O-] (configuration not stated) the results were HepG2 viability -6%, 12-LOX inh inconclusive, TGFb inhibitor -5%, S2 tox inactive and ATXN2 expr inh 0%.
`N#CC(=C(O)COC(=O)CCC1CCCCC1)c1nc2ccccc2[nH]1` gave HepG2 viability 16%, 12-LOX inh -2%, TGFb inhibitor -5% and ATXN2 expr inh 20µM*.
Screening Cc1cc(C(=O)CCl)c(C)n1Cc1ccco1 returned HepG2 viability -26%, 12-LOX inh -7%, TGFb inhibitor inconclusive, S2 tox 25µM* and ATXN2 expr inh inconclusive.
COc1ccc(NC(=O)c2cc(-c3ccc[nH]3)n[nH]2)c(OC)c1 was read as 12-LOX inh -5%.
Screening CC1CN(c2ccccc2)NC1=O (configuration not stated) returned HepG2 viability 21%, 12-LOX inh 28µM*, TGFb inhibitor -20%, S2 tox inactive and ATXN2 expr inh -11%.
`Cc1ccc(OC(C)C(=O)Nc2ccc3c(c2)n(C)c(=O)n3C)c(C)c1` (configuration not stated) gave HepG2 viability -36%, 12-LOX inh 45µM*, TGFb inhibitor 0% and S2 tox inactive.
`COc1ccc(C(=O)NNC(=S)NC(=O)c2ccc(F)cc2)cc1Br` gave HepG2 viability -19%, 12-LOX inh inconclusive, TGFb inhibitor -28% and S2 tox inconclusive.
Screening C=CCSc1n[nH]c(-c2ccc(OCCCC)cc2)n1 returned HepG2 viability -59%, 12-LOX inh 19%, TGFb inhibitor inconclusive, S2 tox 28µM* and ATXN2 expr inh inconclusive.
Screening COc1ccccc1CNC(=O)C1CC2Cn3c(nc4cc5ccccc5cc43)C2N1C (configuration not stated) returned HepG2 viability -20%, 12-LOX inh -5%, TGFb inhibitor -17%, S2 tox inconclusive and ATXN2 expr inh 9%.
For CCCN1CCN(C(=O)C2CCN(S(=O)(=O)c3ccc4c(ccn4CC)c3)CC2)CC1 the results were 12-LOX inh -25%.
`CCC(CO)NS(=O)(=O)c1ccc(Cl)c(Cl)c1` (configuration not stated) gave 12-LOX inh 12%.
`C[N+](C)(C#CCc1ccccc1)C/C(Cl)=C(\Cl)c1ccccc1` gave 12-LOX inh 0%.
For CCOC(=O)/C(C#N)=N/Nc1ccc(S(=O)(=O)N2CCc3ccccc32)cc1 the results were HepG2 viability -30%, 12-LOX inh inconclusive, TGFb inhibitor 11µM*, S2 tox inactive and ATXN2 expr inh -14%.
Screening COc1cccc(C(=O)N2CCC(c3nc4ccccc4s3)CC2)c1 returned HepG2 viability -6%, 12-LOX inh -7%, TGFb inhibitor inconclusive, S2 tox inconclusive and ATXN2 expr inh 0%.
`COc1cc2c(cc1OC)C1=C(C#N)CN(C3CCCCC3)CN1CC2` gave HepG2 viability -50%, 12-LOX inh 40µM*, TGFb inhibitor -7%, S2 tox inactive and ATXN2 expr inh -15%.
COc1ccccc1Cc1c(-c2ccc(OC)c(OC)c2)nc2ccc(C)cn12 was read as HepG2 viability -19%, 12-LOX inh -24%, TGFb inhibitor inconclusive, S2 tox 22µM* and ATXN2 expr inh 0%.
`Cc1c(O)nc(SC2CC(=O)N(c3cc(Cl)cc(Cl)c3)C2=O)[nH]c1=O` (configuration not stated) gave HepG2 viability 13%, 12-LOX inh 5.6µM*, TGFb inhibitor 26%, S2 tox inactive and ATXN2 expr inh -12%.
Screening COc1ccccc1-c1cnc(Nc2cccc(N[S+](C)(=O)[O-])c2)c2c1CCO2 returned 12-LOX inh -6%[176 µM].

Compound activity: PubChem BioAssay, National Center for Advancing Translational Sciences (NCATS)
